Source: PubChem BioAssay
Rows were chosen to be rich in hits. Some 3.6% of all compounds tested hit in one or more screens of this group.
Wnt act – Wnt/beta-catenin pathway activation | Wnt/beta-catenin reporter cell assay, activator, plate reader | activation, % at 9.35 µM | 1.2% of 300,000 active | AID 743398; in the data active = activation above about 30%, passing the limit was not always enough; inconclusive = no clear call, values can overlap the other calls
esBAF inh – SWI/SNF esBAF complex inhibition | mouse ES cells, Bmi1-luciferase knock-in reporter, 24 h; 100% = twice the neutral-well signal | reporter increase, % at 12.5 µM | 2% of 350,000 active | AID 602393; in the data active = activation above about 40%; inconclusive = no clear call, values can overlap the other calls;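 also: a rise in the Bmi1 reporter signal indicates esBAF inhibition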
A3A deaminase – inhibitors of human APOBEC3A DNA deaminase | recombinant A3A, FAM/TAMRA ssDNA deamination fluorescence | inhibition, % at 20 µM | 0.41% of 330,000 active;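 active = at least 40% inhibition at 20 µM here, with at most 30% in a related deaminase screen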
Target sequence (P31941 whole entry, looked up): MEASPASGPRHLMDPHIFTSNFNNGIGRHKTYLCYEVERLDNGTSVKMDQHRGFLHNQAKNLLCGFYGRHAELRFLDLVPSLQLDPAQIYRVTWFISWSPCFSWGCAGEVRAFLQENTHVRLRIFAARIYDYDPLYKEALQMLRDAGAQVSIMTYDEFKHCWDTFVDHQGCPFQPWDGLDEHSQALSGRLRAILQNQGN
PHOSPHO1 block – inhibitors of human PHOSPHO1 phosphatase; inhibition, % at 13.3 µM; Q8TCT1; recombinant PHOSPHO1, absorbance phosphatase assay; 1.1% of 290,000 active; in the data active = inhibition above about 60%
Target sequence (Q8TCT1 whole entry, looked up): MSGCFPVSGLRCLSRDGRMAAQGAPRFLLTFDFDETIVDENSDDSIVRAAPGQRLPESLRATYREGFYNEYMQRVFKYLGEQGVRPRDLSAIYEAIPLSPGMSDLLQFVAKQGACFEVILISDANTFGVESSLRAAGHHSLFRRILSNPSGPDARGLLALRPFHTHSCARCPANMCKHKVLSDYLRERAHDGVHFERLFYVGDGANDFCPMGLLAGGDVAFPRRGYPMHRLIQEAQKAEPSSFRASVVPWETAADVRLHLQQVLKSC
A3G deaminase – inhibitors of human APOBEC3G DNA deaminase | recombinant A3G, ssDNA deamination FAM/TAMRA fluorescence | AID 493012 | 0.28% of 330,000 active | Q9HC16 | inhibition, % at 20 µM;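 active = inhibition of at least 40% at 20 µM, with no more than 30% in the related APOBEC3A deaminase screen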
MITF act – increases MITF-driven TRPM1 promoter luciferase signal | SK-MEL-5 TRPM1-promoter luciferase, 24 h; % of positive control, neutral wells = 0 | activation, % at 12.5 µM | 0.75% of 300,000 active;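 active = mean activation of at least 80% with every replicate also reaching 80%; inconclusive = mean reaches 80% but some replicate falls short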
Hits are given with their value; n = inactive; u = inconclusive; x = no result shown.

SMILES	Wnt act	esBAF inh	A3A deaminase	PHOSPHO1 block	A3G deaminase	MITF act
O=C(C[C@@H]1CC[C@H]2[C@@H](COC[C@@H](O)CN2S(=O)(=O)c2ccccc2)O1)NCc1ccc(-c2ccccc2)cc1	x	n	x	x	x	x
CCOC(=O)c1c(C)[nH]c(C(C)=NNC(=O)c2cccs2)c1C	61	77	n	x	n	x
COc1ccc2cc(-c3ccn[nH]3)ccc2c1	35.3	n	n	n	n	n
N=C(N)SCc1ccc(Cl)cc1Cl	n	x	n	n	n	n
O=C(Nc1ccc2c(c1)Cc1ccccc1-2)c1ccco1	48	n	n	n	n	151
O=C(NCc1ccco1)c1cc2c(s1)CCCCC2	n	57	n	n	n	n
COc1ccc(-c2cnn3c4c(c(C)nc23)CCN4C(C)C)cc1OC	x	x	n	62	n	x
CC1=NN(C(N)=S)C(=O)C1N=Nc1cccc(C)c1 (stereo not drawn)	n	66.7	n	n	n	n
COc1ccc(NC(=O)N(C)C[C@@H]2Oc3c(cccc3N(C)C)C(=O)N([C@H](C)CO)C[C@@H]2C)cc1	x	n	x	x	x	x
CCCc1cc(=O)oc2cc(O[C@@H]3O[C@H](CO)[C@@H](O)[C@H](O)[C@H]3O)ccc12	n	n	n	n	n	n
CC(C)CSc1nc2c(c(=O)[nH]c(=O)n2C)n1CC(O)COc1cccc2ccccc12 (stereo not drawn)	x	x	x	88	x	n
COc1ccccc1NC(=O)CCC(=O)Nc1nnc(C2CCCCC2)s1	34	n	n	n	n	n
C/C(=N\O)c1sc(-c2ccccc2)nc1C	64	x	x	n	x	n
CCOC(=O)c1sc(-c2ccc(F)cc2)cc1N	x	57	n	n	n	98
CCNC(=O)c1ccc(CSc2ccc(Cl)cc2)cc1	n	n	n	n	n	n
CCSc1cc(C2C(C(=O)OC)=C(C)NC3=C2C(=O)CCC3)c(C)o1 (stereo not drawn)	n	n	n	102	n	n
O=C(Nc1ccccc1)c1nnn(Cc2ccccc2)c1NC(=O)C(F)(F)F	n	55.6	n	n	n	x
C[C@@H]1CN([C@@H](C)CO)C(=O)c2cc(NC(=O)c3ccccc3)ccc2O[C@@H](C)CCCCO[C@H]1CN(C)C(=O)C1CCCCC1	x	n	x	x	x	x
CC(=O)c1ccc(NC(=O)c2ccn(C(=O)OCC(C)C)n2)cc1	53	x	n	n	n	n
O=C(N=C1N=C2C=CC=CN2Cc2ccccc21)c1ccc(S(=O)(=O)N2CCCC2)cc1	44.0	49.7	n	n	n	102.6
COCC(=O)N1C[C@@H]2[C@H](c3ccccc31)[C@@H](CO)N2C(=O)Nc1ccccc1F	x	n	x	x	x	x
COc1ncnc2sc(-c3ccccc3)cc12	x	50	n	n	n	n
Cn1c(SCc2ccccc2F)nc2cccnc21	x	43.3	n	n	n	x
Cc1noc(C)c1NC(=O)N(C)C[C@H]1Oc2ccc(NC(=O)c3ccncc3)cc2CC(=O)N([C@H](C)CO)C[C@@H]1C	x	n	x	x	x	x
COc1ccc2nc(SCC(=O)c3ccco3)[nH]c2c1	33.1	n	n	n	n	95.1
SMILES	Wnt act	esBAF inh	A3A deaminase	PHOSPHO1 block	A3G deaminase	MITF act
Cc1cccc(NC(=O)CC2CCC2)c1	x	n	n	n	n	n
O=C(/C=C/c1ccccc1)NC(=O)c1ccccc1O	n	u	n	n	n	n
Cn1c(CC(=O)Nc2ccccc2)n[nH]c1=S	n	n	n	60	n	n
O=C(Nc1nnc(Cc2ccccc2)s1)Nc1ccccc1F	n	53	n	n	n	n
COc1ccc([C@H]2CC(=O)C=C(c3cccc(C#N)c3)C2)cc1	n	45	n	x	n	n
CC(OC(=O)/C=C/c1ccc2ccccc2n1)C(=O)N(C)c1ccccc1 (stereo not drawn)	n	46.8	n	x	n	n
C[C@@H]1CN([C@H](C)CO)C(=O)c2cccc(NC(=O)Nc3cccc4ccccc34)c2O[C@H]1CN(C)S(=O)(=O)c1ccc(Cl)cc1	x	n	x	x	x	x
CCCn1c(/C=C/c2ccccc2)nc2ccccc21	x	n	n	n	n	n
Cc1ccc(-c2nc(SC(C)C(=O)NC3CC3)n[nH]2)cc1 (stereo not drawn)	n	n	x	x	x	x
CCCSc1nc(C)c(-c2csc(C(C#N)=C3CCCC3)n2)cc1C#N	x	x	n	74.3	n	n
CCc1ccc(OC(=O)Nc2ccccc2)cc1	n	n	n	n	n	92.2
C(=N\Nc1ncnc2ccccc12)/c1ccccc1	n	70	n	n	n	n
Cc1ccc(OCc2nnc(SCC(=O)CC(=O)Nc3ccccc3)o2)cc1	n	n	n	73	n	n
Cc1cccc(OCCCn2c(=O)sc3ccccc32)c1	x	54	n	n	n	n
Cc1ccc(NC(=O)C2CCN(S(=O)(=O)c3ccc4c(c3)CC(C)N4C(=O)C3CCC3)CC2)nc1 (stereo not drawn)	n	n	n	75.1	n	n
CCN1CCN(C(=S)Nc2ccc(Cl)c(Cl)c2)CC1	n	n	n	n	n	n
COc1ccc(CC(=O)NNC(=S)NC(=O)c2cccnc2)cc1	n	n	n	85	n	n
CC(C)(C)n1ncc2c(=O)n(CC(=O)Nc3ccc(Cl)cc3)cnc21	x	n	n	n	n	n
CCc1nnc(NC(=O)CCC(=O)N2CCN(Cc3ccc(C)cc3C)CC2)s1	n	n	n	69.7	n	n
COc1cccc(NC(=O)Nc2ccc3c(c2)nnn3C)c1	n	48.4	n	n	n	107.3
CCS(=O)(=O)c1ccc2oc(Nc3cc(C)cc(C)c3)nc2c1	x	n	n	n	n	n
CCc1nnc(NC(=O)CSc2nnc(COc3ccccc3)n2Cc2ccccc2)s1	x	n	n	60.5	n	x
NC(=O)c1ccsc1NC(=O)COC(=O)c1c(F)cccc1Cl	n	112	n	x	n	n
CCOc1ccccc1N1CC(C(=O)NCCC2=CCCCC2)CC1=O (stereo not drawn)	n	46.0	x	x	x	n
COc1ccc(NC(=O)CSc2nnc(C3CCCCC3)o2)c(OC)c1	n	n	n	n	n	n
SMILES	Wnt act	esBAF inh	A3A deaminase	PHOSPHO1 block	A3G deaminase	MITF act
COCCN(C(=O)COC(=O)C1CC1)c1c(N)n(Cc2ccccc2)c(=O)[nH]c1=O	n	n	n	x	n	n
COc1cccc(-n2c(CNC(=O)OC(C)(C)C)n[nH]c2=S)c1	n	n	n	84.3	n	n
C/C=C(\C)C(=O)Nc1cccc(C2=NOC3(C2)C[C@@H](C(N)=O)N(C(=O)c2ccccc2C(=O)c2ccccc2)C3)c1 (stereo partly drawn)	n	n	n	n	n	n
Cc1ccc(SCCN2CCC(C(C)(C)C)CCC2=O)cc1 (stereo not drawn)	n	n	n	n	n	n
C[C@H]1CCC(=O)N(CCSc2ccc(Br)cc2)CC1	n	53	n	x	n	n
O=C(COc1ccc(Cl)cc1Cl)NC(=O)N1CCCCC1	x	59	n	n	n	95
C[C@@H]1CCCCO[C@H](CN(C)C)[C@@H](C)CN([C@@H](C)CO)C(=O)c2cc(NS(=O)(=O)c3ccc(F)cc3)ccc2O1	x	n	x	x	x	x
CCN1CCN(c2ccc(S(=O)(=O)N3CCCCC3)cc2NC(=O)COc2ccc(Cl)cc2)CC1	n	n	n	x	n	n
O=C(Nc1nnc(Cc2ccccc2)s1)c1ccccc1	n	70	n	n	n	x
Cc1noc(C)c1S(=O)(=O)N(C)C[C@@H]1Oc2ccc(NC(=O)CCC(F)(F)F)cc2CC(=O)N([C@H](C)CO)C[C@@H]1C	x	n	x	x	x	x
COCC(=O)Nc1ccc2c(c1)C(=O)N(C)C[C@H](OC)[C@H](C)CN(Cc1ccccc1F)[C@@H](C)CO2	x	n	x	x	x	x
